Compounds without any hit were thinned out: in the full panel of roughly 83,000, 20% have a hit.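 Results are percent growth after 48 hours of single-concentration exposure. 100 means growth as in untreated cells, lower positive values show inhibition; negative values down to -100 show cell death.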 A number with no mark means an inactive call. The source made the active and inactive calls. The calls were made as follows: active = growth percent below 10; inactive = the rest.
How the values were obtained:
Test in all cases: NCI-60 one-dose screen, 48 h (100 = growth as untreated, 0 = no growth, -100 = all killed)
Conditions in all cases: 10 µM
T-47D breast = system: T-47D breast
BT-549 breast = system: BT-549 breast
MDA-MB-435 melanoma = system: MDA-MB-435 melanoma
SW-620 colon = system: SW-620 colon
MCF7 breast = system: MCF7 breast
HCT-116 colon = system: HCT-116 colon
HCC-2998 colon = system: HCC-2998 colon
KM12 colon = system: KM12 colon

SMILES | growth (T-47D breast) | growth (BT-549 breast) | growth (MDA-MB-435 melanoma) | growth (SW-620 colon) | growth (MCF7 breast) | growth (HCT-116 colon) | growth (HCC-2998 colon) | growth (KM12 colon)
COc1cc(NS(C)(=O)=O)ccc1Nc1c2ccc(Cl)cc2nc2c(OC)cccc12 | 27.7% | 18.3% | 51% | -32% (active) | 23.7% | -63.7% (active) | -26.6% (active) | -49.4% (active)
CC1(C)Cc2c(cn(Cc3ccccc3)c2-c2ccccc2)-c2oncc21 | 75.7% | 108% | 92.8% | 95.7% | 105% | 88.2% | 104% | 105%
CCCCCCCCCCCCCCCCn1cc[n+](C)c1 | -0.127% (active) | -65.2% (active) | -55.8% (active) | -66.7% (active) | -79.9% (active) | -87.2% (active) | -94.4% (active) | -83.9% (active)
COC1OC2COC(c3ccccc3)OC2C(=O)C1NC(=O)c1ccccc1 (stereo unspecified) | 98.6% | 107% | 96.4% | 88.2% | 99.6% | 99% | 92.9% | 96.7%
N#Cc1c(-c2ccccc2)nc(SCC(=O)N2CCOCC2)[nH]c1=O | 93.4% | 88.2% | 112% | 106% | 89.7% | 99.9% | 109% | 114%
COc1ccc(N2CCN(c3nc(-c4ccccc4)c(C#N)c(=O)[nH]3)CC2)cc1 | 85.7% | 93.6% | 111% | 113% | 93.9% | 89.9% | 99.8% | 96.8%
CC(C)(C)c1ccc(OCCCCCCN2CCNCC2)cc1 | 34.8% | 58.7% | 68.3% | 45.9% | 17.5% | 8.35% (active) | -47.1% (active) | 51.1%
C[C@]12CC[C@H]3[C@@H](CCC4=CC(=O)CC[C@@]43C)[C@@H]1CC[C@@H]2c1csc(N)n1 | 24.8% | 34.2% | 55.5% | 56.9% | 26% | 32.7% | 45.8% | 50.8%
CCCCn1c(=O)[nH]c2c(c1=O)C(c1ccc(Cl)cc1)c1c([nH]c(=O)n(CCCC)c1=O)N2 | 73.3% | 100% | 103% | 101% | 88.2% | 96.6% | 103% | 102%
C[n+]1c(/C=C/c2c[nH]c3ccccc23)ccc2ccccc21 | 12.1% | 94.7% | 60.3% | 48.8% | 19.4% | 31% | 75.6% | 38.9%
CCOC(=O)c1cc2c(n1Cc1cc(OC)cc(OC)c1)-c1oncc1CC2 | 54.8% | 39.5% | -37% (active) | 34.9% | 16.6% | 14.2% | 19.4% | 19.5%
O=C(NCCc1nccs1)c1cnc2c(S)cccc2c1 | 10.8% | 48.1% | 26.4% | 4.05% (active) | -3.22% (active) | 2.16% (active) | 35.5% | 19.6%
CC(=O)Oc1ccc(C2=Cc3ccc(OC(C)=O)cc3OC2C)cc1 (stereo unspecified) | 88.5% | 42.9% | 25.2% | 47% | 49.1% | 38.3% | 78.2% | 39%
CCN(CC)CCn1c(=N)n(CC(O)c2ccc(Cl)c(Cl)c2)c2ccccc21 (stereo unspecified) | 66.5% | 76.7% | 1.39% (active) | 93.5% | 90% | 77.7% | 74.5% | 84.4%
NC1CCC(Nc2nc(NCc3cc(Cl)ccc3O)c3ncn(C4CCCC4)c3n2)CC1 (stereo unspecified) | -28% (active) | -21.2% (active) | -43.9% (active) | 3.11% (active) | -58.9% (active) | -17.6% (active) | -39.5% (active) | 1.98% (active)
COc1ccc(-c2cc(/C=C/C(=O)c3ccc(N)cc3)[nH]n2)cc1OC | 50.3% | 55.4% | 46.8% | 10.2% | 14.9% | 17.4% | 38.8% | 5.98% (active)
N#CC1C=Cc2c(ccc3ccccc23)N1C(=O)c1ccccc1 (stereo unspecified) | 56.7% | 33.5% | -31.4% (active) | 21.8% | 21.5% | 12% | 10.3% | -6.86% (active)
